# Measured values as given in PubChem BioAssay (NCATS).
# Inconclusive results are not listed. The source made the active and inactive calls. Calls come from the whole dose curve; as a rule, active = well fitted cell-killing curve with a large enough effect; inconclusive = small, poorly fitted or top-dose-only effect, or effect the other way; inactive = flat fitted curve, though single readings scatter.
# Tested on: Tov112D
# Experiment: Primary qHTS to identify gynecologic anti-cancer compounds using libraries of approved drugs and bioactive compounds (AID 1345084); note: nearly all actives have a fitted effect of over 55% in size
# Details: Gynecologic cancer cell panel viability, ATPlite luminescence, 48 h; series mostly up to 57.5 µM; activity change, negative = cytotoxicity: at the top concentration
# Summary of the method: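 Cytotoxicity screen measuring ATP content by luciferase luminescence. Each compound is applied at five concentrations for 48 h at 37 C with 5% CO2.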
# % is set by controls: 0 for no effect and ±100 for the full control effect.
row,SMILES,"activity change, negative = cytotoxicity"
1,COc1ccc(CN2C(=O)C(=O)c3cc(S(=O)(=O)N4CCC[C@H]4COc4cccnc4)ccc32)cc1,12.9% (inactive)
2,CC1=CC(=O)[C@]2(O[C@@H]3O[C@@H](C)[C@H](O)[C@@H](O)[C@H]3OC(=O)/C=C/c3ccccc3)C=CO[C@@H](O[C@@H]3O[C@H](CO)[C@@H](O)[C@H](O)[C@H]3O)[C@H]12,7.69% [at 25.3 µM] (inactive)
3,O=C(O)c1ccccc1NC(=O)N1CCC(c2ccccc2C(F)(F)F)CC1,2.79% (inactive)
4,Nc1nc2c(ncn2[C@@H]2O[C@H](CO)[C@@H](O)[C@H]2O)c(=O)[nH]1,12.5% (inactive)
5,C/C1=C\C[C@]2(C)C(=O)C(O)=C([C@H](C)CO)[C@H]2C/C=C(\C)[C@@H](O)CC/C(C)=C/CC1,7.09% [at 38.5 µM] (inactive)
6,C[C@]12C[C@@H](O)[C@@H]3C[C@@]1(O[C@@H]1O[C@H](CO)[C@@H](O)[C@H](O)[C@H]1O)[C@]3(COC(=O)c1ccccc1)C(=O)O2,4.23% [at 25.3 µM] (inactive)
